Measurements: the supplement of paper PMC8975748
Structures can show the parent of a compound that is named as a salt.

System: Saccharomyces cerevisiae BY4741 SeMeCo community
Assay: z-score of subpopulation abundance vs DMSO median, subpopulation auxotrophic for HLM; higher = larger share of this subpopulation than in DMSO controls
Conditions: 10 µM; 24 h; SM minimal medium; subpopulation (auxotrophy): HLM
Description: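 Fluorescent four-plasmid SeMeCo (self-establishing metabolically cooperating S. cerevisiae BY4741 community; plasmids pH-mRuby2, pL-mWasabi, pU-eCFP, pM-TagRFP657) was grown 24 h in minimal SM medium with each Selleck FDA-approved drug at 10 µM in 384-well plates. Cells were fixed and imaged by high-content confocal microscopy. For each auxotrophic subpopulation (and the prototroph), a z-score gives the deviation from the DMSO vehicle-control population median.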

Row | Compound | z-score of subpopulation abundance
1 | C[N+]1(C)[C@@H]2C[C@@H](OC(=O)C(O)(c3cccs3)c3cccs3)C[C@H]1[C@@H]1O[C@@H]12 [Tiotropium Bromide hydrate] | -0.78
2 | Nc1nc2c(ncn2COC(CO)CO)c(=O)[nH]1 [Ganciclovir] | -0.21
3 | CCOC(=O)C1=C(COCCN)NC(C)=C(C(=O)OC)C1c1ccccc1Cl (stereo not given) [Amlodipine] | 9.49
4 | CO[C@@H]1[C@H](OC(=O)/C=C/C=C/C=C/C=C/C(=O)O)CC[C@]2(CO2)[C@H]1[C@@]1(C)O[C@@H]1CC=C(C)C [Fumagillin] | 1.1
5 | CCOC(=O)C1=C[C@@H](OC(CC)CC)[C@H](NC(C)=O)[C@@H](N)C1 [Oseltamivir Phosphate] | 0.29
6 | NCCNc1ccc(NCCN)c2c1C(=O)c1ccncc1C2=O [Pixantrone Maleate] | -2.2
7 | CCN[C@@H]1C[C@H](N)[C@@H](O[C@H]2OC(CN)=CC[C@H]2N)[C@H](O)[C@H]1O[C@H]1OC[C@](C)(O)[C@H](NC)[C@H]1O [Netilmicin Sulfate] | 1.14
8 | COc1cc(NS(=O)(=O)c2ccc(N)cc2)nc(OC)n1 [SulfadiMethoxine sodium] | 0
9 | CN1CCN(CCCN2c3ccccc3Sc3ccc(C(F)(F)F)cc32)CC1 [Trifluoperazine 2HCl] | -0.79
10 | O=C1CCc2ccc(OCCCCN3CCN(c4cccc(Cl)c4Cl)CC3)cc2N1 [Aripiprazole] | 0.77
11 | COCCOC(=O)C1=C(C)NC(C)=C(C(=O)OC/C=C/c2ccccc2)C1c1cccc([N+](=O)[O-])c1 (stereo not given) [Cilnidipine] | -0.44
12 | NC(=O)C(c1ccccc1)(c1ccccc1)[C@@H]1CCN(CCc2ccc3c(c2)CCO3)C1 [Darifenacin HBr] | -0.63
13 | CCN(CC)CCOC(=O)c1ccc(N)cc1Cl [Chloroprocaine HCl] | -0.23
14 | CNCCC(Oc1ccc(C(F)(F)F)cc1)c1ccccc1 (stereo not given) [Fluoxetine HCl] | -0.31
15 | O=C(O)C[C@H](O)C[C@H](O)/C=C/c1c(C2CC2)nc2ccccc2c1-c1ccc(F)cc1 [Pitavastatin Calcium] | 2.39
16 | C[C@]12CCC(=O)C=C1[C@@H]1C[C@@H]1[C@H]1[C@@H]3[C@@H]4C[C@@H]4[C@@]4(CCC(=O)O4)[C@@]3(C)CC[C@@H]12 [Drospirenone] | 0.31
17 | COc1ccc(Cc2cnc(N)nc2N)cc1OC [Diaveridine] | -0.26
18 | COc1cccc2c1C(=O)c1c(O)c3c(c(O)c1C2=O)C[C@@](O)(C(=O)CO)C[C@@H]3O[C@H]1C[C@H](N)[C@H](O[C@@H]2CCCCO2)[C@H](C)O1 [Pirarubicin] | -1.27
19 | OC(CCCN1CCCCC1)(c1ccccc1)c1ccccc1 [Diphenidol HCl] | -0.07
20 | Cc1cc(O)c(C(=O)N[C@@H](C(=O)N[C@@H]2C(=O)N3C(C(=O)O)=C(CSc4nnnn4C)CS[C@H]23)c2ccc(O)cc2)cn1 [Cefpiramide sodium] | -0.6

Row | Compound | z-score of subpopulation abundance
21 | CC/C(=C(\c1ccccc1)c1ccc(OCCN(C)C)cc1)c1ccccc1 [Tamoxifen] | 0.89
22 | CN[C@@H]1[C@@H](O[C@H]2O[C@H](CO)[C@@H](N)[C@H](O)[C@H]2O)OC2C[C@@H](N)[C@@H](O[C@H]3[C@H](O)[C@@H](O)[C@H](N)C[C@@H]3N)OC2[C@@H]1O (stereo not given in full) [Apramycin Sulfate] | 0.1
23 | NCC[C@H](O)C(=O)N[C@@H]1C[C@H](N)[C@@H](O[C@H]2O[C@H](CN)[C@@H](O)[C@H](O)[C@H]2O)[C@H](O)[C@H]1O[C@H]1O[C@H](CO)[C@@H](O)[C@H](N)[C@H]1O [Amikacin disulfate] | -0.68
24 | NS(=O)(=O)Cc1noc2ccccc12 [Zonisamide] | 1.38
25 | CC[C@@H]1/C=C(\C)C[C@H](C)C[C@H](OC)[C@H]2O[C@@](O)(C(=O)C(=O)N3CCCC[C@H]3C(=O)O[C@H](/C(C)=C/[C@@H]3CC[C@@H](O)[C@H](OC)C3)[C@H](C)[C@@H](O)CC1=O)[C@H](C)C[C@@H]2OC [Ascomycin (FK520)] | 1.57
26 | CCN1CCN(c2cc3c(cc2F)c(=O)c(C(=O)O)cn3C2CC2)CC1 [Enrofloxacin] | 0.21
27 | Cc1ccccc1OCC(O)CO (stereo not given) [Mephenesin] | -0.4
28 | CC(=O)OC(C)C[N+](C)(C)C (stereo not given) [Methacholine chloride] | 0.76
29 | C[C@H]1COc2c(N3CCN(C)CC3)c(F)cc3c(=O)c(C(=O)O)cn1c23 [Levofloxacin] | -1.03
30 | CC[C@@H](CO)NCCN[C@@H](CC)CO [Ethambutol 2HCl] | 0.16
31 | CC(C(=O)O)c1ccc2c(c1)Cc1cccnc1O2 (stereo not given) [Pranoprofen] | 0.61
32 | Cc1cnc(NC(=O)C2=C(O)c3ccccc3S(=O)(=O)N2C)s1 [Meloxicam] | -1.09
33 | CCCc1nc(C)c2c(=O)nc(-c3cc(S(=O)(=O)N4CCN(CC)CC4)ccc3OCC)[nH]n12 [Vardenafil HCl Trihydrate] | -0.16
34 | CCn1cc(C(=O)O)c(=O)c2cc(F)c(N3CCN(C)CC3)cc21 [Pefloxacin Mesylate Dihydrate] | 0.88
35 | O=C(O)Cc1ccccc1Nc1c(Cl)cccc1Cl [Diclofenac acid] | 0
36 | N#Cc1ccc2[nH]cc(CCCCN3CCN(c4ccc5oc(C(N)=O)cc5c4)CC3)c2c1 [Vilazodone HCl] | -0.45
37 | CN(C)CCC=C1c2ccccc2C=Cc2ccccc21 [Cyclobenzaprine HCl] | 0.13
38 | N#Cc1ccc(Oc2ccc3c(c2)COB3O)cc1 [Crisaborole (AN2728)] | 3.78
39 | Clc1ccc(COC(Cn2ccnc2)c2ccc(Cl)cc2Cl)c(Cl)c1 (stereo not given) [Miconazole] | 12.2
40 | CS(=O)(=O)c1ccc([C@@H](O)[C@@H](CF)NC(=O)C(Cl)Cl)cc1 [Florfenicol] | -0.4
